An excerpt weighted towards active compounds, which were near 28% of everything screened.
CYP2C9 act = CYP2C9 (human) activation. 96,000 tested, 1.4% active. AID 1024. P11712. recombinant CYP2C9, luciferin-H conversion, luminescence; stronger effect = higher value; factor 1 = untreated enzyme, 0 = blocked. activation factor at 5 µM;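 active = activation factor of 2 or more for CYP2C9 at a 5 µM dose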
CYP2C19 inh = inhibitors of human CYP2C19; P33261; CYP2C19 Supersomes, luciferin-H EGE luminescence, 30 min; inhibition, % at 5 µM; 96,000 tested, 21% active; AID 778;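 active = CYP2C19 inhibition above a set limit at 5 µM in the primary screen, cut at about 50% in these data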
Target sequence (P33261 whole entry, looked up): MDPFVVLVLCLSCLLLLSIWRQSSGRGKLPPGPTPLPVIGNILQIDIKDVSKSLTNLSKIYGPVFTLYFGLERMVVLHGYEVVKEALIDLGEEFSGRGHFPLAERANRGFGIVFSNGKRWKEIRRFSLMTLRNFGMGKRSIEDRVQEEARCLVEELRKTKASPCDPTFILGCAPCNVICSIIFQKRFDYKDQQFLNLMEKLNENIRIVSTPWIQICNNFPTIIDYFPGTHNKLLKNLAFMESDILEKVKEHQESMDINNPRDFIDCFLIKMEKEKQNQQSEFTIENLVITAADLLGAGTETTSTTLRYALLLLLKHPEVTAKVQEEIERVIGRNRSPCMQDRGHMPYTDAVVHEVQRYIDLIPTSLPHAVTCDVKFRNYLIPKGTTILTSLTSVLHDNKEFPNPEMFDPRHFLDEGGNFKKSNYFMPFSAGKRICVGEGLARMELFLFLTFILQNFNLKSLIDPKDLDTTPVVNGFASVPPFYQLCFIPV
CYP2C19 activ = increases human CYP2C19 enzyme activity; recombinant CYP2C19, luciferin-H EGE luminescence; stronger effect = higher value; 0 = fully inhibited enzyme, 1 = untreated enzyme; activation factor at 5 µM; 96,000 tested, under 10 active; AID 1025;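 active = activation factor of at least 2 at 5 µM in the primary screen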
PLK1 inh = blocks human PLK1 kinase activity; AID 619; recombinant PLK1 kinase, TR-FRET peptide phosphorylation; inhibition, % at 10 µM; P53350; 97,000 tested, 0.53% active;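 active = inhibition of 50% or more in the single-concentration screen; inactive = inhibition below 50%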
CYP2C9 inh = human CYP2C9 inhibition; CYP2C9 Supersomes, luciferin-H conversion, luminescence; inhibition, % at 5 µM; P11712; 96,000 tested, 20% active;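 active = blocking of liver enzyme CYP2C9 beyond about 50% at 5 µM, limit read from the data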
Plk1 PBD FP = blocks phosphopeptide binding to human Plk1 polo box domain; P53350; Plk1 PBD phosphopeptide binding, fluorescence polarization; inhibition, %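 (tested at about 20 µM)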; 97,000 tested, 0.13% active; AID 693; in the data active = inhibition above about 34%, passing the limit was not always enough
A number is an active result; 0 = inactive; - = no result given.

SMILES | CYP2C9 act | CYP2C19 inh | CYP2C19 activ | PLK1 inh | CYP2C9 inh | Plk1 PBD FP
O=C(c1ccc(COc2ccccc2Br)cc1)N1CCCCC1 | 0 | 0 | 0 | 0 | 0 | 0
Cc1ccccc1Cn1nc(C)c(NC(=O)c2noc3c2CC(C(C)(C)C)CC3)c1C (stereo not drawn) | 0 | 0 | 0 | 0 | 0 | 0
COc1ccc(OC)c(C2C(C#N)=C(N)Oc3cc(C)[nH]c(=O)c32)c1 (stereo not drawn) | 0 | 0 | 0 | 0 | 0 | 0
Cc1ccc(NCc2nnc(SCC(=O)N(Cc3ccccc3)C(C)(C)C)o2)c(C)c1 | 0 | 0 | 0 | 0 | 0 | 0
C=CCn1c(SCC(=O)C(C)(C)C)nnc1-c1cccs1 | 0 | 76 | 0 | 0 | 0 | 0
Cc1cc(N=Cc2cc(Br)ccc2O)no1 | 0 | 0 | 0 | 0 | 0 | 0
COc1ccc(-c2noc(-c3ccccc3C(=O)N3CCOCC3)n2)cc1 | 0 | 0 | 0 | 0 | 0 | 0
COc1ccccc1N1CCN(C(=O)c2cc(-c3ccco3)on2)CC1 | 0 | 91.5 | 0 | 0 | 75.7 | 0
CCOC(=O)c1oc2cc(O)ccc2c(=O)c1-c1ccccc1OC | 0 | 0 | 0 | 0 | 0 | 0
COc1ccc(S(=O)(=O)N(CC(=O)O)Cc2ccccc2)cc1OC | 0 | 0 | 0 | 0 | 0 | 0
O=S(=O)(c1ccc2c(c1)OCCO2)N1CCC(c2nc3ccc(Cl)cc3[nH]2)CC1 | 2.1 | 84.3 | 0 | 0 | 0 | 0
O=[N+]([O-])c1cccc(/C=N/Nc2nccnc2Cl)c1 | 0 | 59.5 | 0 | 0 | 0 | 0
CCOc1cc(C(=O)N2CCN(c3ccc(C(C)=O)cc3)CC2)cc(OCC)c1OCC | 0 | 0 | 0 | 0 | 0 | 0
O=C1OCC2=C1C(c1ccc3c(c1)OCO3)Sc1ccccc1N2 (stereo not drawn) | 0 | 96 | 0 | 0 | 70 | 0
O=C(O)CC(CNS(=O)(=O)c1ccccc1)c1ccccc1 (stereo not drawn) | 0 | 0 | 0 | - | 0 | -
CSc1nnc(C)c(/C=C/Nc2ccc(C)cc2)n1 | 0 | 0 | 0 | 0 | 0 | 0
O=C1NC2(CCCCCC2)N=C1c1ccc(F)cc1 | 0 | 0 | 0 | 0 | 0 | 0
CCCC(=O)Nc1ccccc1NC(=O)CN(C)S(=O)(=O)c1ccccc1 | 0 | 0 | 0 | 0 | 58 | 0
O=C(O)C1CCCCN1S(=O)(=O)c1ccccc1 (stereo not drawn) | 0 | 0 | 0 | 0 | 0 | 0
COc1ccc(S(=O)(=O)Cc2ccc(C(=O)NCCCN3CCc4ccccc4C3)o2)cc1 | 0 | 0 | 0 | 0 | 88 | 0
Cn1cc(C(=O)NC2CCCCC2)c(=O)c2cc(S(=O)(=O)N3CCCC3)ccc21 | 0 | 0 | 0 | - | 0 | -
O=C(OCC(F)(F)F)c1cccc(COc2ccc3ccccc3c2)c1 | 0 | 52 | 0 | 0 | 56 | 0
O=C(/C=C/c1cccc(C(F)(F)F)c1)Nc1cccc(C(F)(F)F)c1 | 2.9 | 0 | 0 | 0 | 0 | 0
CC(c1ccco1)N(C(=O)CSc1ccc(Br)cc1)c1ccccn1 (stereo not drawn) | 0 | 98 | 0 | 0 | 90 | 0
CCCc1c(C)[nH]c2ccc(NC(C)=O)cc2c1=O | 0 | 0 | 0 | 0 | 0 | 0
SMILES | CYP2C9 act | CYP2C19 inh | CYP2C19 activ | PLK1 inh | CYP2C9 inh | Plk1 PBD FP
Cc1cccc(OCCn2c(CCCO)nc3ccccc32)c1 | 0 | 90.9 | 0 | 0 | 68.3 | 0
Cc1ccc2c(c1)c1c(n2CC(O)Cn2c(C)nc3ccccc32)/C(=N\O)CCC1 (stereo not drawn) | 0 | 54 | 0 | 0 | 96 | 0
CCCN(CC(=O)Nc1c(C)cccc1CC)C(=O)SCC | 0 | 60 | 0 | 0 | 0 | 0
COc1cc(C(=O)NCc2cn3cccc(C)c3n2)cc(OC)c1OC | 0 | 0 | 0 | 0 | 0 | 0
COc1ccc(Cc2nn3c(-c4ccccc4OC)nnc3s2)cc1 | 0 | 82 | 0 | - | 60 | -
Cc1occc1-c1nnc(SCc2cc(=O)n3cc(Br)ccc3n2)n1C | 0 | 0 | 0 | 0 | 0 | 0
CCN(CC)C(=O)CSC1=Nc2ccccc2C2=NC(c3ccccc3)C(=O)N12 (stereo not drawn) | 0 | 0 | 0 | 0 | 61 | 0
Nc1nc2c3ccccc3nc(Cc3ccccc3)n2n1 | 0 | 54.9 | 0 | 0 | 0 | 0
COc1cc(NC(=O)Cn2nc(C(F)(F)F)c3c2CCCC3)cc(OC)c1OC | 0 | 0 | 0 | 0 | 0 | 0
O=C(NC(c1ccccc1)c1ccccc1)c1ccc(S(=O)(=O)C(F)F)cc1 | 0 | 0 | 0 | 0 | 0 | 0
CC(=O)Nc1nc(-c2cccs2)cs1 | 0 | 0 | 0 | 0 | 54 | 0
CCCn1nnc(NCc2ccc(OCc3cccs3)c(OC)c2)n1 | 0 | 0 | 0 | 0 | 86.4 | 0
N#Cc1c(N)n(CCCN2CCOCC2)c2nc3ccccc3nc12 | 0 | 89 | 0 | 0 | 0 | 0
CN1CCN(c2nc3c(c(=O)[nH]c(=O)n3C)n2CCSc2ncccn2)CC1 | 0 | 0 | 0 | - | 0 | -
CCCN1Cc2cccc(C(=O)N3CCN(c4ccccc4)CC3)c2C1=O | 0 | 50 | 0 | 0 | 0 | 0
Cc1cccc(N2CCN(C(=O)Cc3ccc(Br)cc3)CC2)c1C | 0 | 70 | 0 | 0 | 0 | 0
COC(=O)c1cn(CCOc2ccccc2F)c2ccccc12 | 0 | 97.7 | 0 | 0 | 99.4 | 0
CC(C)NC(=O)c1cc2cc(Br)ccc2oc1=O | 0 | 61 | 0 | 0 | 50 | 0
CC(C)CC(c1nnnn1Cc1ccccc1)N1CCC(C(N)=O)CC1 (stereo not drawn) | - | - | - | 0 | - | 0
CCC(CC)C(=O)Nc1cccc(C(=O)Nc2ccc3c(c2)OCO3)c1 | 0 | 84.0 | 0 | 0 | 87.8 | 0
CCOC(=O)c1c(C)oc2c1c1c(c3ccccc32)OCN(Cc2ccccn2)C1 | 0 | 0 | 0 | 0 | 54 | 0
COc1cc(C2C3C(=O)N(c4ccc(F)cc4)C(=O)C3ON2c2ccccc2)ccc1O (stereo not drawn) | 0 | 0 | 0 | 0 | 53 | 0
CC1Cc2ccccc2N1C(=O)CCS(=O)(=O)c1cccc2nonc12 (stereo not drawn) | 0 | 0 | 0 | - | 0 | -
Cc1cccc(C)c1NC(=O)C(NC=O)c1ccccc1 (stereo not drawn) | 0 | 0 | 0 | 0 | 0 | 0
CCOc1cc(-c2nc(-c3ccncc3)no2)cc(OCC)c1OCC | 0 | 61 | 0 | 0 | 77 | 0
SMILES | CYP2C9 act | CYP2C19 inh | CYP2C19 activ | PLK1 inh | CYP2C9 inh | Plk1 PBD FP
Fc1ccc(-c2nnc(NC3=NCCCCC3)o2)cc1 | 0 | 56 | 0 | 0 | 0 | 0
CC1(C)CC(=O)C=C(Nc2ccc(Br)cn2)C1 | 0 | 0 | 0 | 0 | 0 | 0
COc1ccc(OC)c(NC(=O)CC2C(=O)NCCN2C(=O)Nc2cccc(Cl)c2)c1 (stereo not drawn) | 0 | 0 | 0 | 0 | 72 | 0
COC(=O)Cn1ncc2c(C)n(Cc3ccccc3)c(C)c2c1=O | 0 | 84 | 0 | 0 | 0 | 0
COC(=O)c1cc(COc2ccc3oc(C)c(C(=O)OC)c3c2)c(C)o1 | 0 | 0 | 0 | 0 | 0 | 0
O=C(CC(C(=O)N1CCc2ccccc21)n1ccnc1)NCC1CCCO1 (stereo not drawn) | 0 | 0 | 0 | 0 | 65 | 0
N#C/C(=C\N1CCN(Cc2ccc3c(c2)OCO3)CC1)c1nc2ccccc2s1 | 0 | 89 | 0 | 0 | 0 | 0
Cc1cc(C)nc(N2CCC(C(=O)Nc3ccc4c(c3)CCC4)CC2)n1 | 0 | 0 | 0 | 0 | 0 | 0
